Reference: PubChem BioAssay AID1159580 (chemical genetic matrix, 2015)
Out of some 5,500 compounds screened, about 2,000 (36%) were called active. Roughly 18% stayed inconclusive and do not appear here. Rule as the data show it: active = normalized growth mostly below about 0.91 (no sharp cut-off); inconclusive = no clear call, values can overlap the other calls; inactive = mostly above about 0.92. This is one part of the list.

Assay: chemical genetic growth profiling, strain panel (AID 1159580);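 also: tested at 20 µM; growth read once vehicle control cultures reached saturation at 30 °C; 1 = growth at the plate median or of vehicle wells; lower values mean less growth of the strain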
Conditions: growth OD

Measured: normalized growth

COP(=S)(OC)SCn1nnc2ccccc2c1=O
inactive: S. cerevisiae deletion strains, locus YJR075W, strain HOC1, active compounds read low 0.975 | S. cerevisiae deletion strains, locus YKL068W, active compounds read low 0.995 | S. cerevisiae deletion strains, locus YKL085W, strain MDH1 (second series), active compounds read low 0.985 | S. cerevisiae deletion strains, locus YKL085W, strain MDH1, active compounds read low 0.985 | S. cerevisiae deletion strains, locus YKL160W, strain elf1, active compounds read low 0.989 | S. cerevisiae deletion strains, locus YKL190W, strain CNB1, active compounds read low 0.976 | S. cerevisiae deletion strains, locus YKR001C, strain vps1, active compounds read low 0.969 | S. cerevisiae deletion strains, locus YKR026C, strain gcn3, active compounds read low 1.01 | S. cerevisiae deletion strains, locus YKR091W, strain srl3, active compounds read low 1.01 | S. cerevisiae deletion strains, locus YLL001W, strain dnm1, active compounds read low 1.01 | S. cerevisiae deletion strains, locus YLL026W, active compounds read low 0.999 | S. cerevisiae deletion strains, locus YLL041C, strain sdh2, active compounds read low 1 | S. cerevisiae deletion strains, locus YLR027C, strain aat2, active compounds read low 0.996 | S. cerevisiae deletion strains, locus YLR039C, strain RIC1, active compounds read low 0.974 | S. cerevisiae deletion strains, locus YLR058C, strain SHM2, active compounds read low 0.971 | S. cerevisiae deletion strains, locus YLR102C, strain apc9, active compounds read low 0.98 | S. cerevisiae deletion strains, locus YLR113W, strain HOG1, active compounds read low 1.01 | S. cerevisiae deletion strains, locus YLR221C, strain rsa3, active compounds read low 0.971 | S. cerevisiae deletion strains, locus YLR258W, strain gsy2, active compounds read low 1 | S. cerevisiae deletion strains, locus YLR262C, strain YPT6 (second series), active compounds read low 0.96 | S. cerevisiae deletion strains, locus YLR262C, strain YPT6, active compounds read low 0.941 | S. cerevisiae deletion strains, locus YLR268W, strain sec22, active compounds read low 0.963 | S. cerevisiae deletion strains, locus YLR320W, strain mms22, active compounds read low 1 | S. cerevisiae deletion strains, locus YLR330W, strain CHS5, active compounds read low 0.981 | S. cerevisiae deletion strains, locus YLR342W, strain FKS1 (second series), active compounds read low 0.921 | S. cerevisiae deletion strains, locus YLR342W, strain FKS1, active compounds read low 0.986 | S. cerevisiae deletion strains, locus YLR357W, strain rsc2, active compounds read low 0.885 | S. cerevisiae deletion strains, locus YLR370C, strain arc18, active compounds read low 1.02 | S. cerevisiae deletion strains, locus YLR371W, strain rom2, active compounds read low 0.98 | S. cerevisiae deletion strains, locus YLR384C, strain iki3, active compounds read low 0.993 | S. cerevisiae deletion strains, locus YLR418C, strain cdc73, active compounds read low 0.985 | S. cerevisiae deletion strains, locus YML016C, strain PPZ1, active compounds read low 0.981 | S. cerevisiae deletion strains, locus YML032C, strain rad52, active compounds read low 0.977 | S. cerevisiae deletion strains, locus YML120C, strain ndi1, active compounds read low 1.01 | S. cerevisiae deletion strains, locus YML124C, strain tub3, active compounds read low 0.999 | S. cerevisiae deletion strains, locus YMR058W, strain fet3, active compounds read low 0.974 | S. cerevisiae deletion strains, locus YMR078C, strain ctf18, active compounds read low 0.981 | S. cerevisiae deletion strains, locus YMR125W, strain sto1, active compounds read low 1.01 | S. cerevisiae deletion strains, locus YMR129W, active compounds read low 1.01 | S. cerevisiae deletion strains, locus YMR205C, strain PFK2, active compounds read low 1.03 | S. cerevisiae deletion strains, locus YMR223W, strain ubp8, active compounds read low 0.962 | S. cerevisiae deletion strains, locus YMR231W, strain pep5, active compounds read low 0.969 | S. cerevisiae deletion strains, locus YMR263W, strain SAP30, active compounds read low 0.95 | S. cerevisiae deletion strains, locus YMR307W, strain GAS1, active compounds read low 0.993 | S. cerevisiae deletion strains, locus YNL067W, strain RPL9B, active compounds read low 0.941 | S. cerevisiae deletion strains, locus YNL071W, strain lat1, active compounds read low 0.98 | S. cerevisiae deletion strains, locus YNL128W, strain TEP1, active compounds read low 0.954 | S. cerevisiae deletion strains, locus YNL153C, strain GIM3, active compounds read low 0.974 | S. cerevisiae deletion strains, locus YNL183C, strain NPR1, active compounds read low 0.891 | S. cerevisiae deletion strains, locus YNL209W, strain ssb2, active compounds read low 1.01 | S. cerevisiae deletion strains, locus YNL233W, strain BNI4, active compounds read low 0.975 | S. cerevisiae deletion strains, locus YNL248C, strain rpa49, active compounds read low 0.951 | S. cerevisiae deletion strains, locus YNL250W, strain rad50, active compounds read low 0.978 | S. cerevisiae deletion strains, locus YNL271C, strain bni1, active compounds read low 0.977 | S. cerevisiae deletion strains, locus YNL298W, strain CLA4, active compounds read low 0.959 | S. cerevisiae deletion strains, locus YNL307C, strain MCK1, active compounds read low 0.995 | S. cerevisiae deletion strains, locus YNL322C, strain KRE1 (second series), active compounds read low 1 | S. cerevisiae deletion strains, locus YNL322C, strain KRE1, active compounds read low 0.979 | S. cerevisiae deletion strains, locus YNR049C, strain mso1, active compounds read low 1.01 | S. cerevisiae deletion strains, locus YNR052C, strain pop2, active compounds read low 0.99 | S. cerevisiae deletion strains, locus YOL006C, strain TOP1, active compounds read low 0.829 | S. cerevisiae deletion strains, locus YOL012C, strain htz1 1.5 | S. cerevisiae deletion strains, locus YOL147C, strain pex11, active compounds read low 0.99 | S. cerevisiae deletion strains, locus YOR001W, strain rrp6, active compounds read low 0.973 | S. cerevisiae deletion strains, locus YOR061W, strain CKA2, active compounds read low 0.955 | S. cerevisiae deletion strains, locus YOR069W, strain VPS5, active compounds read low 0.992 | S. cerevisiae deletion strains, locus YOR070C, strain gyp1, active compounds read low 0.986 | S. cerevisiae deletion strains, locus YOR080W, strain dia2, active compounds read low 0.998 | S. cerevisiae deletion strains, locus YOR083W, strain WHI5, active compounds read low 0.976 | S. cerevisiae deletion strains, locus YOR106W, strain vam3, active compounds read low 0.918 | S. cerevisiae deletion strains, locus YOR136W, strain idh2, active compounds read low 1.01 | S. cerevisiae deletion strains, locus YOR144C, strain elg1, active compounds read low 0.988 | S. cerevisiae deletion strains, locus YOR184W, strain ser1, active compounds read low 0.951 | S. cerevisiae deletion strains, locus YOR231W, strain MKK1, active compounds read low 0.985 | S. cerevisiae deletion strains, locus YOR265W, strain rbl2, active compounds read low 1 | S. cerevisiae deletion strains, locus YOR270C, strain vph1, active compounds read low 0.858 | S. cerevisiae deletion strains, locus YOR290C, strain snf2, active compounds read low 0.976 | S. cerevisiae deletion strains, locus YOR316C, strain cot1, active compounds read low 0.971 | S. cerevisiae deletion strains, locus YPL051W, strain arl3, active compounds read low 0.973 | S. cerevisiae deletion strains, locus YPL055C, strain LGE1, active compounds read low 0.951 | S. cerevisiae deletion strains, locus YPL078C, strain atp4, active compounds read low 0.992 | S. cerevisiae deletion strains, locus YPL106C, strain sse1, active compounds read low 1.02 | S. cerevisiae deletion strains, locus YPL240C, strain hsp82, active compounds read low 1.01 | S. cerevisiae deletion strains, locus YPL241C, strain CIN2, active compounds read low 0.978 | S. cerevisiae deletion strains, locus YPL256C, strain CLN2, active compounds read low 1 | S. cerevisiae deletion strains, locus YPR119W, strain clb2, active compounds read low 0.994 | S. cerevisiae deletion strains, locus YPR141C, strain kar3, active compounds read low 0.969 | S. cerevisiae deletion strains, locus YPR163C, strain tif3, active compounds read low 0.99 | S. cerevisiae deletion strains, locus YPR167C, strain met16, active compounds read low 0.981 | S. cerevisiae deletion strains, strain wtn01, active compounds read low 0.981 | S. cerevisiae strains, strain wild type, active compounds read low 0.977
active: S. cerevisiae deletion strains, locus YKL009W, strain mrt4, active compounds read low 0.866
